Data on 24 compounds can be found in PubChem BioAssay.

Assay [1] can be described thus: stimulators of insulin release from INS-1E, primary screen, cell-based, 5 mM glucose, NPC library (AID 1117329;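 active = compound raises insulin release from rat beta cells at 5 mM glucose, no numeric limit stated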; note: reference of the scale not given here). The following applies: rat INS-1E insulin secretion, at 10 µM, active compounds read high.
Assay [2] is described as follows: growth inhibition of GSK3B-pretreated HCT116 cells – cell-based, CellTiter-Glo, 0.2 to 20 µM (AID 1117336;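 active = compounds lowering colon cancer cell viability after pretreatment blocking the GSK3B kinase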). The following applies: HCT116 viability after GSK3B inhibitor, at 20 µM, active compounds read high.
The nature of assay [3]: inhibition of endothelial tube formation, primary screen, imaging, VEGF stimulated, CD31 staining, tube area, NPC library (AID 1117340). The settings on record: VEGF-stimulated ADSC/ECFC co-culture, at 10 µM, active compounds read high.
The nature of assay [4]: GLP1 release stimulators, primary, NCI-H716, NPC library (AID 1117341;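 active = compound raises GLP1 secretion from the human gut endocrine cells, with no numeric limit stated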; note: reference of the scale not given here). The following applies: NCI-H716 cells, at 10 µM, active compounds read high.
Assay [5] in a line: HCT116 colon cancer cell growth inhibition, primary screen, CellTiter-Glo luminescence, NPC library (AID 1117342;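 active = compounds that lower survival of HCT116 colon cancer cells in the luminescence readout, no numeric limit stated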). The following applies: at 20 µM (top of the series).
Assay [6] is described as follows: reduced SW480 viability measured with CellTiter-Glo, NPC library, primary (AID 1117343;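 active = compounds that lower viability of the colon cancer cells in the luminescence readout, with no numeric limit stated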). The settings on record: CellTiter-Glo luminescence; at 20 µM (top of the series).
Assay [7] is described as follows: NPC library primary testing for decreased DLD-1 cell viability via CellTiter-Glo (AID 1117346;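 active = compounds that lower survival of DLD-1 colon cancer cells in the luminescence readout, no cutoff given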). The settings on record: DLD-1 viability, CellTiter-Glo luminescence; at 20 µM (top of the series). On the technique in general: Cellular ATP, detected with luciferase, serves as a proxy for viable cell number.

Values without a mark were called inactive. Active and inactive are the calls of the source.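 Rule for the calls, unless noted: active = compound that reduces growth-factor-driven endothelial tube area in a mixed cell culture, no cutoff stated; inactive = the rest.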

As to `CN1CCC(=C2c3ccccc3CC(=O)c3sccc32)CC1`, the insulin secretion stimulation in assay [1] was 3.05%. Also, the viability decrease in assay [2] was 10.7%. Moreover, the tube area decrease in assay [3] is -3.1%. Also, the GLP1 secretion stimulation in assay [4] was 5.2%. Also, in assay [5], the inhibition of viability is 15.7%. Also, the viability decrease (inhibition) in assay [6] is 38.1%; in assay [7], -6.6%.
In the case of `Nc1nnc(-c2cccc(Cl)c2Cl)c(N)n1`, the insulin secretion stimulation in assay [1] is -0.4%. The viability decrease in assay [2] was -5.8%. For the same compound, the tube area decrease in assay [3] was 9.4%. Also, the GLP1 secretion stimulation in assay [4] is -4.7%. For the same compound, the inhibition of viability in assay [5] is 9.7%. In addition, the viability decrease (inhibition) in assay [6] is 29.2%; in assay [7] it was -4.7%.
Turning to `CN(C/C=C/C#CC(C)(C)C)Cc1cccc2ccccc12`, in assay [1], the insulin secretion stimulation is 3.2%. Besides, in assay [2], the viability decrease is 84.2% (active). In assay [3], the tube area decrease is 5.2%. Moreover, the GLP1 secretion stimulation in assay [4] was -3.9%. Moreover, in assay [5], the inhibition of viability was 82.6% (active). Also, the viability decrease (inhibition) in assay [6] is 121% (active); in assay [7], 70.1% (active).
`COc1ncnc(NS(=O)(=O)c2ccc(N)cc2)c1OC`: the insulin secretion stimulation in assay [1] was 0.1%. Moreover, the viability decrease in assay [2] is -6.5%. In assay [3], the tube area decrease was -10.7%. Besides, the GLP1 secretion stimulation in assay [4] is 8.3%. Besides, in assay [5], the inhibition of viability was -1.93%. The viability decrease (inhibition) in assay [6] was -16.8%; in assay [7], -22.2%.
For the compound `CC(C)[C@H](N)C(=O)OCCOCn1cnc2c(=O)[nH]c(N)nc21`, the insulin secretion stimulation in assay [1] was 4.1%. Moreover, the viability decrease in assay [2] is 4.4%. Moreover, the tube area decrease in assay [3] is -8.9%. Also, the GLP1 secretion stimulation in assay [4] is 2.5%. For the same compound, the inhibition of viability in assay [5] is -1%. Besides, the viability decrease (inhibition) in assay [6] was 4.3%; in assay [7], -6.2%.
Regarding `CCCCCCCCCCCCCCCCC(C(=O)O)C(O)(CC(=O)O)C(=O)O` (stereo not drawn), the insulin secretion stimulation in assay [1] is 3.2%. Besides, the viability decrease in assay [2] is 99.8% (active). Besides, the tube area decrease in assay [3] was -7.3%. Moreover, the GLP1 secretion stimulation in assay [4] was -2.9%. Further, the inhibition of viability in assay [5] was 99.3% (active). The values for the viability decrease (inhibition) in assay [6] and in assay [7] were 103% (active) and 102% (active), respectively.
As for `Cc1cn([C@H]2C=C[C@@H](CO)O2)c(=O)[nH]c1=O`, the insulin secretion stimulation in assay [1] is 4.4%. Moreover, in assay [2], the viability decrease is -0.2%. Besides, in assay [3], the tube area decrease is -1.6%. For the same compound, the GLP1 secretion stimulation in assay [4] was -0.3%. Besides, the inhibition of viability in assay [5] is 1.2%. The viability decrease (inhibition) was -4.8% in assay [6] and -8.9% in assay [7].
As to `Clc1ccc2nsnc2c1NC1=NCCN1`, the insulin secretion stimulation in assay [1] is 0.4%. The viability decrease in assay [2] was 1.1%. Also, in assay [3], the tube area decrease was -9.7%. In addition, in assay [4], the GLP1 secretion stimulation was 2.7%. Further, the inhibition of viability in assay [5] is 11.7%. Also, the values for the viability decrease (inhibition) in assay [6] and in assay [7] were 8% and 6%, respectively.
As to `CCc1c2c(nc3ccc(OC(=O)N4CCC(N5CCCCC5)CC4)cc13)-c1cc3c(c(=O)n1C2)COC(=O)[C@]3(O)CC`, the insulin secretion stimulation in assay [1] is -1.1%. Besides, in assay [2], the viability decrease was 67.4% (active). Moreover, in assay [3], the tube area decrease is 97.9% (active). Moreover, in assay [4], the GLP1 secretion stimulation was 24% (active). In addition, the inhibition of viability in assay [5] is 50.8% (active). Also, the viability decrease (inhibition) in assay [6] was 21.7%; in assay [7], 8.7%.
For the compound `O=C(O)/C=C/c1ccc(Cn2ccnc2)cc1`, the insulin secretion stimulation in assay [1] is 1.9%. For the same compound, the viability decrease in assay [2] is -15.3%. The tube area decrease in assay [3] was 3%. Moreover, in assay [4], the GLP1 secretion stimulation is 5.1%. For the same compound, in assay [5], the inhibition of viability is 6.1%. In addition, the viability decrease (inhibition) was 9.3% in assay [6] and 9% in assay [7].
On to `CCOc1cc(N)c(Cl)cc1C(=O)NCC1CN(Cc2ccc(F)cc2)CCO1` (stereo not drawn), for which the insulin secretion stimulation in assay [1] was -0.4%. The viability decrease in assay [2] is 71.6% (active). In addition, in assay [3], the tube area decrease is 5.1%. Besides, the GLP1 secretion stimulation in assay [4] was 4.9%. Further, the inhibition of viability in assay [5] was 46.1%. Also, the viability decrease (inhibition) in assay [6] was 44.8%; in assay [7] it was 24%.
Take `CN1CCN(c2cc3c(cc2F)c(=O)c(C(=O)O)cn3-c2ccc(F)cc2)CC1`: the insulin secretion stimulation in assay [1] was -1.1%. The viability decrease in assay [2] was 9.9%. Moreover, the tube area decrease in assay [3] is -7.2%. Also, in assay [4], the GLP1 secretion stimulation was 0.1%. Also, the inhibition of viability in assay [5] was 17.4%. Also, the viability decrease (inhibition) in assay [6] was -0.8%; in assay [7] it was 2.2%.
Consider `COC(=O)C1=C(C)NC(C)=C(C(=O)O[C@@H]2CCCN(Cc3ccccc3)C2)[C@@H]1c1cccc([N+](=O)[O-])c1`, for which, in assay [1], the insulin secretion stimulation is 1.9%. Besides, the viability decrease in assay [2] was 110% (active). Further, in assay [3], the tube area decrease is 52.9% (active). Moreover, the GLP1 secretion stimulation in assay [4] is -0.5%. Also, the inhibition of viability in assay [5] was 109% (active). The viability decrease (inhibition) in assay [6] is 131% (active); in assay [7], 101% (active).
Consider `C#C[C@]1(O)CC[C@H]2[C@@H]3CCc4cc(O)ccc4[C@H]3CC[C@@]21C`, for which, in assay [1], the insulin secretion stimulation was 10.3%. For the same compound, in assay [2], the viability decrease is 45.9%. Moreover, the tube area decrease in assay [3] is 85.8% (active). The GLP1 secretion stimulation in assay [4] is -3.4%. Moreover, the inhibition of viability in assay [5] was 70.3% (active). Further, the viability decrease (inhibition) in assay [6] is 65.6% (active); in assay [7], 62.5% (active).
Consider `COc1cccc2c1C(=O)c1c(O)c3c(c(O)c1C2=O)C[C@@](O)(C(=O)CO)C[C@@H]3O[C@H]1C[C@H](N)[C@H](O)[C@H](C)O1`, for which, in assay [1], the insulin secretion stimulation is 4%. For the same compound, the viability decrease in assay [2] is -114%. The tube area decrease in assay [3] was 22.7% (active). Further, the GLP1 secretion stimulation in assay [4] is 3%. Besides, the inhibition of viability in assay [5] is 40.6%. In addition, the viability decrease (inhibition) is 99.3% (active) in assay [6] and 82.4% (active) in assay [7].
As for `CC(C)NCC(O)COc1ccc(COCCOC(C)C)cc1` (stereo not drawn), the insulin secretion stimulation in assay [1] was 1.2%. The viability decrease in assay [2] was 6.2%. For the same compound, the tube area decrease in assay [3] is -2.7%. The GLP1 secretion stimulation in assay [4] is -1.1%. Further, in assay [5], the inhibition of viability was -3.93%. Moreover, the viability decrease (inhibition) in assay [6] is 0%; in assay [7] it was -4.5%.
For the compound `COc1ccccc1OCC(O)CN1CCN(CC(=O)Nc2c(C)cccc2C)CC1` (stereo not drawn), the insulin secretion stimulation in assay [1] was 0.8%. The viability decrease in assay [2] is -14.5%. Moreover, the tube area decrease in assay [3] is 0.2%. Also, in assay [4], the GLP1 secretion stimulation was 2.2%. In addition, the inhibition of viability in assay [5] was 9.23%. The viability decrease (inhibition) is -16.2% in assay [6] and -14.6% in assay [7].
In the case of `Cc1cccc(C)c1NC(=O)C(C)N` (stereo not drawn), the insulin secretion stimulation in assay [1] is 0.2%. Besides, the viability decrease in assay [2] was -2.3%. Besides, the tube area decrease in assay [3] was -7.9%. In addition, in assay [4], the GLP1 secretion stimulation is -0.6%. The inhibition of viability in assay [5] was -4.1%. Moreover, the viability decrease (inhibition) in assay [6] is 0.1%; in assay [7] it was -5.7%.
For `O=C1CC2(CCCC2)CC(=O)N1CCNCC1COc2ccccc2O1` (stereo not drawn), in assay [1], the insulin secretion stimulation was 5%. In assay [2], the viability decrease is -32%. Further, the tube area decrease in assay [3] was -4.9%. Further, the GLP1 secretion stimulation in assay [4] is -2.3%. The inhibition of viability in assay [5] is 25.7%. The values for the viability decrease (inhibition) in assay [6] and in assay [7] were 14.5% and -5.7%, respectively.
In the case of `CN(C)CC[C@@H](c1ccc(Br)cc1)c1ccccn1`, in assay [1], the insulin secretion stimulation is 81.9% (active). In addition, the viability decrease in assay [2] was -41.6%. The tube area decrease in assay [3] is -18.3%. The GLP1 secretion stimulation in assay [4] is 1.6%. Further, the inhibition of viability in assay [5] is 27.2%. In addition, the results for the viability decrease (inhibition) in assay [6] and in assay [7] were 30.9% and 10.2%, respectively.
Take `Cn1c(NCCN(CCO)CCCc2ccc([N+](=O)[O-])cc2)cc(=O)n(C)c1=O`: the insulin secretion stimulation in assay [1] is -5.7%. Moreover, the viability decrease in assay [2] was 38.3%. Also, the tube area decrease in assay [3] is 1.8%. Besides, the GLP1 secretion stimulation in assay [4] is 2.9%. Moreover, the inhibition of viability in assay [5] was 26.6%. Besides, the results for the viability decrease (inhibition) in assay [6] and in assay [7] were 44.3% and 14.1%, respectively.
In the case of `CCOC(=O)C1=C(C)NC(C)=C(C(=O)OC)C1c1cccc(Cl)c1Cl` (stereo not drawn), the insulin secretion stimulation in assay [1] was 3.1%. For the same compound, the viability decrease in assay [2] is 113% (active). The tube area decrease in assay [3] is 58.1% (active). Moreover, the GLP1 secretion stimulation in assay [4] is 5.3%. Besides, the inhibition of viability in assay [5] is 110% (active). Besides, the viability decrease (inhibition) in assay [6] was 139% (active); in assay [7], 95.6% (active).
`O=C1[C@H]2CCCC[C@H]2C(=O)N1CCCCN1CCN(c2nsc3ccccc23)CC1`: the insulin secretion stimulation in assay [1] is 5.5%. Also, in assay [2], the viability decrease is 70.3% (active). Further, the tube area decrease in assay [3] was 25.8%. Further, the GLP1 secretion stimulation in assay [4] was 9%. The inhibition of viability in assay [5] is 88.1% (active). For the same compound, the values for the viability decrease (inhibition) in assay [6] and in assay [7] were 115% (active) and 99.8% (active), respectively.
Take `CC(C)c1ccc2oc3nc(N)c(C(=O)O)cc3c(=O)c2c1`: the insulin secretion stimulation in assay [1] was 3.2%. The viability decrease in assay [2] is 8.7%. The tube area decrease in assay [3] was 0%. Further, the GLP1 secretion stimulation in assay [4] is 0.3%. Besides, the inhibition of viability in assay [5] was -17%. Also, the values for the viability decrease (inhibition) in assay [6] and in assay [7] were 17.9% and -27.9%, respectively.
